This is part of a sample that, as a whole, favours compounds with a hit. Of some 83,000 tested, about 20% had one in any assay.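 Note: values are percent growth. 100 is the growth of untreated cells, values between 100 and 0 indicate rising inhibition; between -100 and 0 indicates cell death.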
Experiments:
Assay in all cases: NCI-60 one-dose screen, 48 h (100 = growth as untreated, 0 = no growth, -100 = all killed)
Conditions in all cases: 10 µM unless noted; active = growth percent below 10; inactive = the rest
HCT-15 colon = test system: HCT-15 colon
HT29 colon = test system: HT29 colon
SNB-75 CNS = test system: SNB-75 CNS
SNB-19 CNS = test system: SNB-19 CNS
U251 CNS = test system: U251 CNS
PC-3 prostate = test system: PC-3 prostate
SK-MEL-5 melanoma = test system: SK-MEL-5 melanoma
UACC-62 melanoma = test system: UACC-62 melanoma
LOX IMVI melanoma = test system: LOX IMVI melanoma
SK-MEL-28 melanoma = test system: SK-MEL-28 melanoma

Measured: growth

c1coc(CSc2ncnc3nc[nH]c23)c1
inactive: HCT-15 colon 101% | HT29 colon 110% | SNB-75 CNS 95.1% | SNB-19 CNS 86.2% | U251 CNS 102% | PC-3 prostate 90.1% | SK-MEL-5 melanoma 109% | UACC-62 melanoma 98.3% | LOX IMVI melanoma 89.2% | SK-MEL-28 melanoma 108%

CN1CCN(Cn2nc(-c3cc(F)c(Cl)cc3Cl)n(/N=C/c3ccc(N(C)C)cc3)c2=S)CC1
inactive: HCT-15 colon 100% | HT29 colon 99.5% | SNB-75 CNS 78.7% | SNB-19 CNS 71.5% | U251 CNS 95.2% | PC-3 prostate 76.2% | SK-MEL-5 melanoma 79.7% | UACC-62 melanoma 79.4% | LOX IMVI melanoma 79.9% | SK-MEL-28 melanoma 82.1%

Cc1ccc(NC(=O)CN2CCOCC2)cc1Cl
inactive: HCT-15 colon 102% | HT29 colon 80.6% | SNB-75 CNS 97.4% | SNB-19 CNS 94.8% | U251 CNS 97.7% | PC-3 prostate 74.7% | SK-MEL-5 melanoma 95.6% | UACC-62 melanoma 92.7% | LOX IMVI melanoma 101% | SK-MEL-28 melanoma 104%

C[C@H]1C=C(C[C@@H](O)CCCCCCCCCC[C@@H](O)[C@H]2CCC(=O)O2)C(=O)O1
inactive: HCT-15 colon 108% | HT29 colon 109% | SNB-75 CNS 115% | SNB-19 CNS 96.7% | U251 CNS 99.5% | PC-3 prostate 89.4% | SK-MEL-5 melanoma 95.9% | UACC-62 melanoma 92.2% | LOX IMVI melanoma 90.5% | SK-MEL-28 melanoma 124%

COc1ccc(OCC(O)CN2CCN(c3ccc(Cl)cc3)CC2)cc1 (stereo not given)
inactive: HCT-15 colon 105% | HT29 colon 98.5% | SNB-75 CNS 84.7% | SNB-19 CNS 85.7% | U251 CNS 94.5% | PC-3 prostate 104% | SK-MEL-5 melanoma 84.3% | UACC-62 melanoma 84.9% | LOX IMVI melanoma 91.4% | SK-MEL-28 melanoma 114%

O=C1c2ccccc2OC=C(c2ccccc2)N1CCCCN1CCCCC1
inactive: HCT-15 colon 86.2% | HT29 colon 13.6% | SNB-75 CNS 76.1% | SNB-19 CNS 50.7% | U251 CNS 30.3% | PC-3 prostate 23.3% | SK-MEL-5 melanoma 84.5% | UACC-62 melanoma 69.1% | LOX IMVI melanoma 54.5% | SK-MEL-28 melanoma 87.3%

CC(C)(C)C(=O)Nc1nc2c(s1)CCc1ccn(S(=O)(=O)c3ccccc3)c1-2
inactive: HCT-15 colon 92.8% | HT29 colon 79.5% | SNB-75 CNS 89.6% | SNB-19 CNS 116% | U251 CNS 94.1% | PC-3 prostate 81.1% | SK-MEL-5 melanoma 99.9% | UACC-62 melanoma 77.2% | LOX IMVI melanoma 84.5% | SK-MEL-28 melanoma 101%

O=S(c1ccccc1)c1ccc2nnnn2n1 (stereo not given)
inactive: HCT-15 colon 79.8% | HT29 colon 92% | SNB-75 CNS 107% | SNB-19 CNS 107% | U251 CNS 103% | PC-3 prostate 96.6% | SK-MEL-5 melanoma 99.8% | UACC-62 melanoma 98.6% | LOX IMVI melanoma 89.7% | SK-MEL-28 melanoma 105%

C[C@H]1C=C(C[C@@H](O)CC#CC#CCCCCC[C@@H](O)[C@H]2CCC(=O)O2)C(=O)O1
inactive: HCT-15 colon 110% | HT29 colon 99.1% | SNB-75 CNS 118% | SNB-19 CNS 102% | U251 CNS 99.4% | PC-3 prostate 111% | SK-MEL-5 melanoma 99.8% | UACC-62 melanoma 95.1% | LOX IMVI melanoma 92.6% | SK-MEL-28 melanoma 123%

N#CC(C#N)=C(C#N)c1c[nH]c2ccccc12
inactive: HCT-15 colon 73.3% | HT29 colon 80.4% | SNB-75 CNS 79.6% | SNB-19 CNS 92.9% | U251 CNS 86.3% | PC-3 prostate 73.1% | SK-MEL-5 melanoma 92.8% | UACC-62 melanoma 82.9% | LOX IMVI melanoma 82.3% | SK-MEL-28 melanoma 108%

CN(C)c1ccc(/C=c2\s/c(=C\C(=O)C(C)(C)C)[nH]c2=O)cc1
inactive: HCT-15 colon 95.5% | HT29 colon 91% | SNB-75 CNS 94.3% | SNB-19 CNS 97.5% | U251 CNS 94.1% | PC-3 prostate 85.2% | SK-MEL-5 melanoma 101% | UACC-62 melanoma 95.3% | LOX IMVI melanoma 87.1% | SK-MEL-28 melanoma 104%

Cc1cn([C@]2(CF)O[C@H](CO)C2C)c(=O)[nH]c1=O (stereo not given in full)
inactive: HCT-15 colon 112% | HT29 colon 112% | SNB-75 CNS 116% | SNB-19 CNS 118% | U251 CNS 103% | PC-3 prostate 117% | SK-MEL-5 melanoma 89.4% | UACC-62 melanoma 122% | LOX IMVI melanoma 97.9% | SK-MEL-28 melanoma 121%

Clc1ccc(OCc2nc(-c3ccccc3)n[nH]2)c(Cl)c1
inactive: HCT-15 colon 101% | HT29 colon 101% | SNB-75 CNS 93.6% | SNB-19 CNS 99.3% | U251 CNS 95.5% | PC-3 prostate 87.3% | SK-MEL-5 melanoma 100% | UACC-62 melanoma 95.6% | LOX IMVI melanoma 94.6% | SK-MEL-28 melanoma 110%

COc1cc(/C=C/C(=O)c2c(C)n([O-])c3cc(C)c(C)cc3[n+]2=O)cc(OC)c1OC
inactive: HCT-15 colon 51.7% | HT29 colon 70.6% | SNB-75 CNS 50.5% | SNB-19 CNS 60.5% | U251 CNS 45.8% | PC-3 prostate 59.6% | SK-MEL-5 melanoma 59% | UACC-62 melanoma 64% | LOX IMVI melanoma 51.7% | SK-MEL-28 melanoma 72.9%
